Measurements published in the supplement of paper PMC11732987, “Enantioselective OTUD7B fragment discovery through chemoproteomics screening and high-throughput optimisation” (Communications Chemistry, 2025).

Assays:
Test in all cases: log2 ratio of Biotin-Ahx-Ub-VS probe labelling (fragment/DMSO); higher = less target engagement (more negative = stronger competition), active = hit call of the paper (q ≤ 0.05, log2 ratio ≤ -1)
Conditions in all cases: compound concentration: 200 uM; treatment time: 3 h
USP42 = biological target: T1, USP42 (UniProt Q9H9J4)
T1 sequence (whole entry): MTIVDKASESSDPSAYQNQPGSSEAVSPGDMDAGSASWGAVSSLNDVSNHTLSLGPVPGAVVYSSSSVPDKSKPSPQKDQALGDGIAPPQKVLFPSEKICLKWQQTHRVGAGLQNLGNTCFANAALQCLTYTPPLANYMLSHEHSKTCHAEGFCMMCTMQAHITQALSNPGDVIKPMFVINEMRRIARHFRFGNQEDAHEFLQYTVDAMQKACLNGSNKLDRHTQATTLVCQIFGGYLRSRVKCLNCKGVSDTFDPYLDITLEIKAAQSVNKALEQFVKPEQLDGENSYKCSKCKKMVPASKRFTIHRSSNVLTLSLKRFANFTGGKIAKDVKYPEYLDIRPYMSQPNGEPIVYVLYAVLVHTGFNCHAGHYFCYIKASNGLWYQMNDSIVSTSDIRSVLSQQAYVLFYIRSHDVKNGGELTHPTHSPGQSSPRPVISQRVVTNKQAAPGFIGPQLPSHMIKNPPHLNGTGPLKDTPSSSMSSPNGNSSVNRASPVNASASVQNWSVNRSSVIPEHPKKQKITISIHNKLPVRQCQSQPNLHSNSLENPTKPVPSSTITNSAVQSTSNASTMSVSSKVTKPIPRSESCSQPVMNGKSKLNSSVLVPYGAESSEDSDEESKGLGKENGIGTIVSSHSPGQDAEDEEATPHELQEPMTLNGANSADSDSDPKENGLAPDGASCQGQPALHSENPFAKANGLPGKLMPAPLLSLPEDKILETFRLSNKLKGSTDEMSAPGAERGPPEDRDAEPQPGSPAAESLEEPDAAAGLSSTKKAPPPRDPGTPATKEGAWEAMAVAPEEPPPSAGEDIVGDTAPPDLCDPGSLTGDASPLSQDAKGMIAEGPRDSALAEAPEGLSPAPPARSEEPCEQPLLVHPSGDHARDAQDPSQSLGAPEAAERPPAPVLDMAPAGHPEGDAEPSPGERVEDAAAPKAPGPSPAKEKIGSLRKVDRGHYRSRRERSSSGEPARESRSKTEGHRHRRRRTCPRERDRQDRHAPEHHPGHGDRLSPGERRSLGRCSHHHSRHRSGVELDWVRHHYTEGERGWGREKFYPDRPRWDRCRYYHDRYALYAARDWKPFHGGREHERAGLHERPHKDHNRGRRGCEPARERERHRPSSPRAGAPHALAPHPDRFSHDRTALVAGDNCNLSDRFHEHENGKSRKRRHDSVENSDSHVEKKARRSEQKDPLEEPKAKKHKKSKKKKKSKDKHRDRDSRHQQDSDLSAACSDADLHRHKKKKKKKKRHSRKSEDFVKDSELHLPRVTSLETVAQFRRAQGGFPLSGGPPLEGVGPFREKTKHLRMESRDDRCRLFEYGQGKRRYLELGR
Outline: (§1)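 The table lists average log2 ratios of fragment over vehicle, from an unpaired t-test on global-median-normalised Spectronaut label-free quantities. Proteins with ≥2 unique peptides were used. Samples were HEK293T lysate (495 µg) treated in triplicate with fragment at 200 µM or vehicle for 3 h, then with Biotin-Ahx-Ub-VS (0.5 µM final) for 1 h, with labelled DUBs NeutrAvidin-enriched and run by diaPASEF LC-MS/MS.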

USP46 = USP46 (UniProt P62068)
USP46, sequence (P62068 whole entry): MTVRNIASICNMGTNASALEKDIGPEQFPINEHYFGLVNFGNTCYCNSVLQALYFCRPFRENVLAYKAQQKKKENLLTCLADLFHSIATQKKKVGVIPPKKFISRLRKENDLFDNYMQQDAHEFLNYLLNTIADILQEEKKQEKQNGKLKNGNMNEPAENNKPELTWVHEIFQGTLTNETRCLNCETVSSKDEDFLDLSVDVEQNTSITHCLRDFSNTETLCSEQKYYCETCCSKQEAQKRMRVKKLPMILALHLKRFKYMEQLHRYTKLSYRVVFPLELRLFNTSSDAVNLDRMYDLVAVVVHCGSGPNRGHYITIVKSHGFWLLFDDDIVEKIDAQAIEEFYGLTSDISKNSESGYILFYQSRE
Outline: as §1

USP47 = biological target: T2, USP47 (UniProt Q96K76)
T2 sequence (whole entry): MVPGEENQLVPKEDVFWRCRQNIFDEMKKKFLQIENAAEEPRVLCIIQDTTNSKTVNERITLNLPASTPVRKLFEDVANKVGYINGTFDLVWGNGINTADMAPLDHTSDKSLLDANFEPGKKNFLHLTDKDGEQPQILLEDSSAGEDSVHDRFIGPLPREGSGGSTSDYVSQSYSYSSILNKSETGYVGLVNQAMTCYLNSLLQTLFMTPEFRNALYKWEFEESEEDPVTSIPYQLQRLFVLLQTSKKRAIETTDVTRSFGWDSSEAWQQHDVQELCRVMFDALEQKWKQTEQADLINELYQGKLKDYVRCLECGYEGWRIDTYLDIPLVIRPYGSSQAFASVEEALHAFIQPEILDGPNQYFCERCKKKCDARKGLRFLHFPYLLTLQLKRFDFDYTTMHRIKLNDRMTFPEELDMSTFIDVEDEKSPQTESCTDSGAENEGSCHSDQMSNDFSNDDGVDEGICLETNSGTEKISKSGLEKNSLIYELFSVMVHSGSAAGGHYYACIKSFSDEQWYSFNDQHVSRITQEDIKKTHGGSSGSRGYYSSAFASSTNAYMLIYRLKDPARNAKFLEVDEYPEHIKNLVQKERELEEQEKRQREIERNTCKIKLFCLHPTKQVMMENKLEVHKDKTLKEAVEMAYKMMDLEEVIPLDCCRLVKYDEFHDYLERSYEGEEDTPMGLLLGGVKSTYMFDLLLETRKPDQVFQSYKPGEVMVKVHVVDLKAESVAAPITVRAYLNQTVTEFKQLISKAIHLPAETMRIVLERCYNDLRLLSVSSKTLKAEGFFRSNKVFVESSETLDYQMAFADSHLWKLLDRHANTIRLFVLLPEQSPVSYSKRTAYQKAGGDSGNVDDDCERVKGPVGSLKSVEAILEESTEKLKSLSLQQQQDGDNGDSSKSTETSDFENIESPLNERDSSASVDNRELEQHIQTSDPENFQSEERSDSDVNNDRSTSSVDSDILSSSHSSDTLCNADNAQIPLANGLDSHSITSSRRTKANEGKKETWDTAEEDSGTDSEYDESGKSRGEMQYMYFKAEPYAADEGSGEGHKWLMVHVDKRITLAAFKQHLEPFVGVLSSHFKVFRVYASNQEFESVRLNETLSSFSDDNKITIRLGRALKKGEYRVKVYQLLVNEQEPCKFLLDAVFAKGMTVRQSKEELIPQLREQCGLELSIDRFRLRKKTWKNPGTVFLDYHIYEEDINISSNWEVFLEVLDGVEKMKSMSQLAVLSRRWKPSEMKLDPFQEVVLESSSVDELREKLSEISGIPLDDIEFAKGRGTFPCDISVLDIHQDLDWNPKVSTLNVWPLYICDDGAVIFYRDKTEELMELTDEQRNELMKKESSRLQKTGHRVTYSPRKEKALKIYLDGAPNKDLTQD
Outline: as §1

USP48 = biological target: T3, USP48 (UniProt Q86UV5)
T3 sequence (whole entry): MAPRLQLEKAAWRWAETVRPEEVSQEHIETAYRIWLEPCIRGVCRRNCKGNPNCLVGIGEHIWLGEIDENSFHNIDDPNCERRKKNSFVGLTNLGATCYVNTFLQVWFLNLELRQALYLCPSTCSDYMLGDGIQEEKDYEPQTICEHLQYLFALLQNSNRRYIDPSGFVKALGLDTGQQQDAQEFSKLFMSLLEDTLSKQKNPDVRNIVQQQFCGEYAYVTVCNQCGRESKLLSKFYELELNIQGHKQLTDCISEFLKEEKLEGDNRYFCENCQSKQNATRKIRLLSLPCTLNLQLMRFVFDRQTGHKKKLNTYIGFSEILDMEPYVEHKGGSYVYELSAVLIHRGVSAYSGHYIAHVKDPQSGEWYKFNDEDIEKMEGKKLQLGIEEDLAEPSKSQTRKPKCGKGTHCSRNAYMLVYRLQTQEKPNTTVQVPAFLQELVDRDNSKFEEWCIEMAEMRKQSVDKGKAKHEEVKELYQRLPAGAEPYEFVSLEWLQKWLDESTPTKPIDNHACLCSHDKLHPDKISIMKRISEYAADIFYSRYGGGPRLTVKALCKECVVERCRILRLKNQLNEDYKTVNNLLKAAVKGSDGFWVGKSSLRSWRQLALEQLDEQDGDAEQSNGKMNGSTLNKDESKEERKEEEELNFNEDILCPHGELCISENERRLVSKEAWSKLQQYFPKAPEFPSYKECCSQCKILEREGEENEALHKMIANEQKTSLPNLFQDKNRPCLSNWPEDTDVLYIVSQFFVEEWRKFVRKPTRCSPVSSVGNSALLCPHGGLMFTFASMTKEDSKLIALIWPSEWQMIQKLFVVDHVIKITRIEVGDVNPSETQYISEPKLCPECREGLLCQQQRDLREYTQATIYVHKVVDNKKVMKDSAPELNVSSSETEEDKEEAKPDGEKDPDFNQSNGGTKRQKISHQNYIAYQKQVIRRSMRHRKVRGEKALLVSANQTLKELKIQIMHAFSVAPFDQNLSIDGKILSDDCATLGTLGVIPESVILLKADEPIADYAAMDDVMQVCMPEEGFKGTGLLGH
Outline: as §1

USP5 = biological target: T4, USP5 (UniProt P45974)
T4 sequence (whole entry): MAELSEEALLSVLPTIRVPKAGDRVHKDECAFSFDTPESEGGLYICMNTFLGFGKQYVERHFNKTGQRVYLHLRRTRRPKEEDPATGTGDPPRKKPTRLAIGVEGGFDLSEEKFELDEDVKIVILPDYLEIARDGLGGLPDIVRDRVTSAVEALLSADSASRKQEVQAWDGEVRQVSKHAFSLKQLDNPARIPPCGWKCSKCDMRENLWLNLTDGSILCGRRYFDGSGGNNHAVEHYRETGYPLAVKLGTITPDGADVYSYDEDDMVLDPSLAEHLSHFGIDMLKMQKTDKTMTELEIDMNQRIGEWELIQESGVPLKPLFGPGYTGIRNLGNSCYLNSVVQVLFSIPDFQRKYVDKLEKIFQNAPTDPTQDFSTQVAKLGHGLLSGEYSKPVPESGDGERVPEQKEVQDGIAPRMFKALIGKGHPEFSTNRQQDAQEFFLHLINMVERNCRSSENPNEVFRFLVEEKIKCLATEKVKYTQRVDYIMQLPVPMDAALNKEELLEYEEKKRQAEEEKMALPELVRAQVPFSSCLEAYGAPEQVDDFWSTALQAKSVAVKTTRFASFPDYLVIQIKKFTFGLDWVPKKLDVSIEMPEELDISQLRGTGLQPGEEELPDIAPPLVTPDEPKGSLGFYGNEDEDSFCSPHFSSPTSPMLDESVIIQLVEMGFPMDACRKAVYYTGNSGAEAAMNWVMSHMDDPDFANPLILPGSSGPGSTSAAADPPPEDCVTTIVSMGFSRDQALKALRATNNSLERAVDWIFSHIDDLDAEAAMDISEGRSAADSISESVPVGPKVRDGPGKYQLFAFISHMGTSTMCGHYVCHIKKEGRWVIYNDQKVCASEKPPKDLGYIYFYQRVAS
Outline: as §1

USP54 = USP54 (UniProt Q70EL1)
USP54, sequence (Q70EL1 whole entry): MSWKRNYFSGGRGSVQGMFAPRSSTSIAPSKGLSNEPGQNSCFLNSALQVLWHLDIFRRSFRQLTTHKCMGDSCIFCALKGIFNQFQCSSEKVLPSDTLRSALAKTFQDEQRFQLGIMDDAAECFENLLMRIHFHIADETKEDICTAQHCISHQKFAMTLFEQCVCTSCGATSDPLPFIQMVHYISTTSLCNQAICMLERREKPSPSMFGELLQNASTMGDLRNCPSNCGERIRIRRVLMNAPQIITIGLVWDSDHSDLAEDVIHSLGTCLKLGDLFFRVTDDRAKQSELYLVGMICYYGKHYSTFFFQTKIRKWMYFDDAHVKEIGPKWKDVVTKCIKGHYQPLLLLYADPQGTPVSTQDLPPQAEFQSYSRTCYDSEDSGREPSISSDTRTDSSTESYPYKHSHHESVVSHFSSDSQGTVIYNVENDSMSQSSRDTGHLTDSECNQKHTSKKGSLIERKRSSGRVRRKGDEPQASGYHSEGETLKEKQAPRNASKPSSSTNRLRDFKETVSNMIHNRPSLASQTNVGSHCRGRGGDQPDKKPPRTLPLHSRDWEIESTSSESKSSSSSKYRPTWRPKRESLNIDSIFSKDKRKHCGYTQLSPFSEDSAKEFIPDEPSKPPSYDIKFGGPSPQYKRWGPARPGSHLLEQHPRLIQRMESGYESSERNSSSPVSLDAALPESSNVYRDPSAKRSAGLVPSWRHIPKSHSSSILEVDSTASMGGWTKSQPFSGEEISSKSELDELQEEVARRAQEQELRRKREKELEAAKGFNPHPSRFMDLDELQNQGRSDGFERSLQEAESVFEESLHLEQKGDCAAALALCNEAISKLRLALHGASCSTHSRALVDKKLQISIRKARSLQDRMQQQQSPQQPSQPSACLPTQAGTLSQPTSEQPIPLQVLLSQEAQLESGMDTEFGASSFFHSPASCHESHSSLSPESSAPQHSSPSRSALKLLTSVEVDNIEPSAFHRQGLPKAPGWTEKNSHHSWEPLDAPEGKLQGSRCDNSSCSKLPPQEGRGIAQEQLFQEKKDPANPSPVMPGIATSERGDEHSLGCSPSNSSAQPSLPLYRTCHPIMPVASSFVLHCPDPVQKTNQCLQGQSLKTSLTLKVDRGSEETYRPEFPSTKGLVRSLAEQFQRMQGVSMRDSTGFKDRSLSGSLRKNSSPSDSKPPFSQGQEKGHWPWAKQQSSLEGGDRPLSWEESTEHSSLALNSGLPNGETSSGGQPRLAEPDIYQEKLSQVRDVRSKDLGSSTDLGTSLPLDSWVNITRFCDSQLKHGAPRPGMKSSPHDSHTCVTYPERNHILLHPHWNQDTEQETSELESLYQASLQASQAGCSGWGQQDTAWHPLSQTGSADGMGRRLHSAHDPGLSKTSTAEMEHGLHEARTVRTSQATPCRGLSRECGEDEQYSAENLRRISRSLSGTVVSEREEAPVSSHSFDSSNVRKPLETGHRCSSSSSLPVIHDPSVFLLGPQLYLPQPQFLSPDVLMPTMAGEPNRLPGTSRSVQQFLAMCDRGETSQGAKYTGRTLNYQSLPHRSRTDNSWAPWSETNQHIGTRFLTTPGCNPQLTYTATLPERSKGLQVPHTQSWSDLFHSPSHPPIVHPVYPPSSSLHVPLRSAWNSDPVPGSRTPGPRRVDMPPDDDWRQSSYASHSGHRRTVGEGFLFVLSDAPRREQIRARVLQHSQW
Outline: as §1

USP7 = USP7 (UniProt Q93009)
Outline: as §1

USP8 = biological target: T5, USP8 (UniProt P40818)
T5 sequence (whole entry): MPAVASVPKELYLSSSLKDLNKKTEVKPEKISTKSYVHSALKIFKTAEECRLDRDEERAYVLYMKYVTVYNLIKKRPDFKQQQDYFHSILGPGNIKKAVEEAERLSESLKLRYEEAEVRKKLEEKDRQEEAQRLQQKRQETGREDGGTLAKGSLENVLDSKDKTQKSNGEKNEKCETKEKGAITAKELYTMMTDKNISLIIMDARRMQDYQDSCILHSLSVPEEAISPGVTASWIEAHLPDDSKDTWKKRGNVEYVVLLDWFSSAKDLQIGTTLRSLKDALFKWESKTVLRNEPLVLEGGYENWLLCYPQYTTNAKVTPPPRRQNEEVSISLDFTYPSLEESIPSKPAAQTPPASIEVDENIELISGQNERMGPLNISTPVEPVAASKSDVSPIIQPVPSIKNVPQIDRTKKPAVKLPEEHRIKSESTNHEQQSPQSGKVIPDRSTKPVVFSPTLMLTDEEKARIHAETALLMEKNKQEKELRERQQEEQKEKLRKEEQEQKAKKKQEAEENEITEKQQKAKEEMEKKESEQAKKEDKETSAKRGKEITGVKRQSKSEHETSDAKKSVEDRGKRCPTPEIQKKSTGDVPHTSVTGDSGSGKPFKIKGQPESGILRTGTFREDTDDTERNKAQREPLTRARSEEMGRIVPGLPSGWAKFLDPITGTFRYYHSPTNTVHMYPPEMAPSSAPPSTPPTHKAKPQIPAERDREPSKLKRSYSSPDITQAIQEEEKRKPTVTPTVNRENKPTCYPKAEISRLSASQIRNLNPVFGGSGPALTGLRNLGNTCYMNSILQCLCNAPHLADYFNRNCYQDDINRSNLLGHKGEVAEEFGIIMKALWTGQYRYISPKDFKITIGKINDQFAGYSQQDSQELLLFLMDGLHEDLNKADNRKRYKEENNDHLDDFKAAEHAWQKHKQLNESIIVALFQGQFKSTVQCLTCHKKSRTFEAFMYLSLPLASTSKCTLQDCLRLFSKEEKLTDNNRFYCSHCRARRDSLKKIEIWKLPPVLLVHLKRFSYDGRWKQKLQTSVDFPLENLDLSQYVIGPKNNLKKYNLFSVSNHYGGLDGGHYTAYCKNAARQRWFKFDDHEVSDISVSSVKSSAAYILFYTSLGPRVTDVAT
Outline: as §1

USP9X = USP9X (UniProt Q93008)
USP9X, sequence (Q93008 whole entry): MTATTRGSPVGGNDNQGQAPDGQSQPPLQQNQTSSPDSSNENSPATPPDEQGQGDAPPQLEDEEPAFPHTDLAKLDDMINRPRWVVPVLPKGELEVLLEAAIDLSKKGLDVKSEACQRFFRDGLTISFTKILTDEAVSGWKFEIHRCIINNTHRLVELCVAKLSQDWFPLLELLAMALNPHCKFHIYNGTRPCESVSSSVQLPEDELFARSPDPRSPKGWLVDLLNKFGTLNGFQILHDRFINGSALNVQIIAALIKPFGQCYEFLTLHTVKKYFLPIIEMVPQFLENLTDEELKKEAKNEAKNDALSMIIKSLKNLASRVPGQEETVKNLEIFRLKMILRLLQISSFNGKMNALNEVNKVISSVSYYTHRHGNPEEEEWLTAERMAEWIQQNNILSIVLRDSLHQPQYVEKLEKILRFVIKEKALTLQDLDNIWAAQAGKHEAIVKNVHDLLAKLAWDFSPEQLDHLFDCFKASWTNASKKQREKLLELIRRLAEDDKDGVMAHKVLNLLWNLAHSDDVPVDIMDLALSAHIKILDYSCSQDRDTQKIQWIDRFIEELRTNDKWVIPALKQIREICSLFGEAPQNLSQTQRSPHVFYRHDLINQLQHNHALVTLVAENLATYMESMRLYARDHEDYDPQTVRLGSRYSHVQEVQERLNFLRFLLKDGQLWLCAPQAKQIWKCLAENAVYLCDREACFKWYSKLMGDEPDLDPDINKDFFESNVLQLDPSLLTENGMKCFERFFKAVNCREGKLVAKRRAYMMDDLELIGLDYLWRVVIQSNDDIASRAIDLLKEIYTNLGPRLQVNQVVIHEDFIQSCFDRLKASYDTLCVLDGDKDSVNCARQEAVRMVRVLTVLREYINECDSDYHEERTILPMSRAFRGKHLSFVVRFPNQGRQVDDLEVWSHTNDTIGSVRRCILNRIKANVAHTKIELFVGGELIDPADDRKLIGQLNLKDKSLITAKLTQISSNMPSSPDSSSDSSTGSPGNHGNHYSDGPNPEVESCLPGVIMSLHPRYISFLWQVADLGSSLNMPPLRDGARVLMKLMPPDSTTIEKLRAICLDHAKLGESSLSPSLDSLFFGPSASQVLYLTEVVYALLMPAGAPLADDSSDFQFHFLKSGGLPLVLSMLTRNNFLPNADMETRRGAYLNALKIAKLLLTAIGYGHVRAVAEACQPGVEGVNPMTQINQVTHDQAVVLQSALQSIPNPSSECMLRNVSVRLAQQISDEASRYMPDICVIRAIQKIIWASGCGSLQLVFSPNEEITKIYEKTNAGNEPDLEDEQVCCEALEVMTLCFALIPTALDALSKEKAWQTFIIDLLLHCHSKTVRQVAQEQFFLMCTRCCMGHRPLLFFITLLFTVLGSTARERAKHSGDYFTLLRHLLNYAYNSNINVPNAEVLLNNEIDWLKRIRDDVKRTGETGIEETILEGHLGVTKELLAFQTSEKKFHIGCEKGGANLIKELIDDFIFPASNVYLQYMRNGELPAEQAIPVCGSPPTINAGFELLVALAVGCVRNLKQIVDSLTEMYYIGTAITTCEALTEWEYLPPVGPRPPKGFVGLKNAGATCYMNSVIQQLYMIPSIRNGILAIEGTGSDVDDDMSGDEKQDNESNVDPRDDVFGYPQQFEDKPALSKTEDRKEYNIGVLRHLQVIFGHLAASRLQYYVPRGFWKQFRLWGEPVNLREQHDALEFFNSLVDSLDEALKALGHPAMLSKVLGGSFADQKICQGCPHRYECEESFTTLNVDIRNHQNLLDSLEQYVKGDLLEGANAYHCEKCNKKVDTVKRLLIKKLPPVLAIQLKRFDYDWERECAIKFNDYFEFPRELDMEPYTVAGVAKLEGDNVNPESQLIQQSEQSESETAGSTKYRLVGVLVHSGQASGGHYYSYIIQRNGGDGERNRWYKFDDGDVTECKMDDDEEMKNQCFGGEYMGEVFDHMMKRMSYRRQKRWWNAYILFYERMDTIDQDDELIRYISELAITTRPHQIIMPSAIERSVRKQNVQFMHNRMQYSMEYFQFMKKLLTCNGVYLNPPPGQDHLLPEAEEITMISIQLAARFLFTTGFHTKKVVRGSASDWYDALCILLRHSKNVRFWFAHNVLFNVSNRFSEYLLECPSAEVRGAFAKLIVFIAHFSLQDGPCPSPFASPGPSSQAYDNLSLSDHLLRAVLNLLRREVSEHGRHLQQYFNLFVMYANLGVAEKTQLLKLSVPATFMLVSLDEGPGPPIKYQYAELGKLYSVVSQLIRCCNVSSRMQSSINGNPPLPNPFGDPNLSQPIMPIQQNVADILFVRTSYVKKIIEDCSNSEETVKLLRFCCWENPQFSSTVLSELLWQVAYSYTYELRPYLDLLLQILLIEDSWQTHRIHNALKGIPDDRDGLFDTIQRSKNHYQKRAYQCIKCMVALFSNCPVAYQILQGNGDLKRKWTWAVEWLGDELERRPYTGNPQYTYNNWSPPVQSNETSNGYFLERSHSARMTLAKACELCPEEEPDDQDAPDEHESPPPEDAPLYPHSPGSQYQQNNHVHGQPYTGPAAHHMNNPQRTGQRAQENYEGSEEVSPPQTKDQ
Outline: as §1

UniProt O00487 = biological target: UniProt O00487
UniProt O00487, sequence (O00487 whole entry): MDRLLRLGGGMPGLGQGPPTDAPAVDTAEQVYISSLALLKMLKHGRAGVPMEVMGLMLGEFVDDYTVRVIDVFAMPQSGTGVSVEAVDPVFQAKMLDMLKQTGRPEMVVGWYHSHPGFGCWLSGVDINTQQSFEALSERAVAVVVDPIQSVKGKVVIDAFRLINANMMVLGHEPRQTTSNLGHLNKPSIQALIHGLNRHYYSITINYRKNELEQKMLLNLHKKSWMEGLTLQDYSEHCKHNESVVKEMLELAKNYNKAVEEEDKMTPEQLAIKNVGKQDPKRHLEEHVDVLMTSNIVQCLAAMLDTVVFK
Outline: as §1

Measured: log2 ratio of Biotin-Ahx-Ub-VS probe labelling

Cc1nc(CC2CCN(C(=O)CCl)CC2)no1
inactive: USP42 0.631 | USP46 -0.332 | USP47 -0.726 | USP48 -0.576 | USP5 -0.492 | USP54 0.803 | USP7 -0.904 | USP8 -0.755 | USP9X -0.815 | UniProt O00487 -0.084
